From PubChem BioAssay AID1159580 (chemical genetic matrix, 2015)
“And” between values parts separate entries of the source, which are not always exact repeats. Equal values may be shown once. The whole screen tested about 5,500 compounds, of which about 2,000 (36%) were called active. Not shown: some 18% with an inconclusive outcome. Rule as the data show it: active = normalized growth mostly below about 0.91 (no sharp cut-off); inconclusive = no clear call, values can overlap the other calls; inactive = mostly above about 0.92. The list shows a part of the results.

Assay: chemical genetic growth profiling, strain panel (AID 1159580);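 also: tested at 20 µM; growth read once vehicle control cultures reached saturation at 30 °C; 1 = growth at the plate median or of vehicle wells; lower values mean less growth of the strain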
Conditions: S. cerevisiae deletion strains, growth OD

Measured: normalized growth

C[C@@H]1CC[C@@]2(OC1)OC1C(O)C3C4CC[C@H]5C[C@H](O[C@@H]6O[C@H](CO)[C@H](O[C@@H]7O[C@H](CO)[C@@H](O)[C@H](O[C@@H]8OC[C@@H](O)[C@H](O)[C@H]8O)[C@H]7O[C@@H]7O[C@H](CO)[C@H](O)[C@H](O[C@@H]8O[C@H](CO)[C@@H](O)[C@H](O)[C@H]8O)[C@H]7O)[C@H](O)[C@H]6O)[C@H](O)C[C@]5(C)C4CC[C@]3(C)C1[C@@H]2C (stereo partly specified)
active: locus YAL013W, strain DEP1, hits give low values 0.0526 | locus YBR021W, strain FUR4, hits give low values 0.0876 | locus YBR229C, strain ROT2, hits give low values 0.0499 | locus YCL029C, strain bik1, hits give low values 0.0554 | locus YDL035C, strain GPR1, hits give low values 0.0509 | locus YDL074C, strain BRE1, hits give low values 0.0891 | locus YDL101C, strain DUN1, hits give low values 0.0606 | locus YDL185W, strain tfp1, hits give low values 0.0577 | locus YDL192W, strain arf1, hits give low values 0.0632 | locus YDR101C, strain arx1, hits give low values 0.0567 | locus YDR137W, strain rgp1, hits give low values 0.509 | locus YDR150W, strain NUM1, hits give low values 0.0485 | locus YDR159W, strain sac3, hits give low values 0.84 | locus YDR162C, strain NBP2, hits give low values 0.0515 | locus YDR195W, strain ref2 0.61 | locus YDR318W, strain mcm21, hits give low values 0.0561 | locus YDR335W, strain msn5, hits give low values 0.907 | locus YDR388W, hits give low values 0.0552 | locus YDR502C, strain sam2, hits give low values 0.0624 | locus YER110C, hits give low values 0.0702 | locus YER111C, strain swi4, hits give low values 0.642 | locus YER155C, strain BEM2, hits give low values 0.0639 | locus YER167W, strain BCK2, hits give low values 0.0533 | locus YGL078C, strain dbp3, hits give low values 0.0574 | locus YGL086W, strain mad1, hits give low values 0.0591 | locus YGL167C, strain pmr1, hits give low values 0.749 | locus YGL240W, strain doc1, hits give low values 0.846 | locus YGL248W, strain PDE1, hits give low values 0.0484 | locus YGR078C, strain PAC10, hits give low values 0.0519 | locus YGR135W, strain pre9, hits give low values 0.0583 | locus YGR252W, strain gcn5, hits give low values 0.173 | locus YHR030C, strain SLT2, hits give low values 0.0897 | locus YHR079C, strain IRE1 (second series), hits give low values 0.0526 | locus YHR079C, strain IRE1, hits give low values 0.12 | locus YHR094C, strain hxt1, hits give low values 0.0539 | locus YHR129C, strain ARP1, hits give low values 0.0547 | locus YHR200W, strain rpn10, hits give low values 0.0577 | locus YIL066C, strain RNR3, hits give low values 0.0505 | locus YIL073C, strain SPO22, hits give low values 0.119 | locus YIL125W, strain kgd1, hits give low values 0.0532 | locus YIR030C, strain dcg1, hits give low values 0.054 | locus YJL095W, strain BCK1, hits give low values 0.059 and 0.105 | locus YJL134W, strain LCB3, hits give low values 0.0488 | locus YJL168C, strain set2, hits give low values 0.0534 | locus YJL187C, strain SWE1 (second series), hits give low values 0.0518
inactive: locus YAL021C, strain ccr4, hits give low values 0.988 | locus YAL026C, strain drs2, hits give low values 1.01 | locus YAL030W, strain snc1, hits give low values 1.02 | locus YBL061C, strain skt5, hits give low values 1.01 | locus YBR009C, strain hhf1, hits give low values 0.942 | locus YBR023C, strain chs3, hits give low values 1.01 | locus YBR171W, strain sec66, hits give low values 0.986 | locus YBR231C, strain swc5, hits give low values 0.99 | locus YBR279W, strain paf1, hits give low values 1.02 | locus YCL011C, strain gbp2, hits give low values 0.986 | locus YCL016C, strain dcc1, hits give low values 0.995 | locus YCL061C, strain MRC1, hits give low values 0.999 | locus YCL069W, strain vba3, hits give low values 1.02 | locus YCR088W, strain abp1, hits give low values 1.01 | locus YDL005C, strain med2, hits give low values 1.06 | locus YDL040C, strain nat1, hits give low values 1.02 | locus YDR001C, strain nth1, hits give low values 1.02 | locus YDR069C, strain doa4, hits give low values 1.03 | locus YDR297W, strain sur2, hits give low values 1.02 | locus YDR334W, strain swr1, hits give low values 1.02 | locus YDR392W, strain spt3, hits give low values 0.919 | locus YEL003W, strain gim4, hits give low values 1 | locus YEL037C, strain rad23, hits give low values 1.02 | locus YEL061C, strain CIN8 (second series), hits give low values 0.999 | locus YER015W, strain faa2, hits give low values 1.02 | locus YER016W, strain bim1, hits give low values 0.977 | locus YER155C, strain BEM2 (second series), hits give low values 1.01 | locus YFR010W, strain ubp6, hits give low values 1.01 | locus YGL173C, strain kem1, hits give low values 1 | locus YGL227W, strain vid30, hits give low values 1.03 | locus YGL253W, strain hxk2, hits give low values 1.02 | locus YHR013C, strain ard1, hits give low values 1.03 | locus YHR027C, strain rpn1, hits give low values 1.02 | locus YHR142W, strain chs7, hits give low values 0.876 | locus YJL092W, strain hpr5, hits give low values 1.01 | locus YJL095W, strain BCK1 (second series), hits give low values 1.01 | locus YJL115W, strain asf1, hits give low values 1.03 | locus YJL129C, strain trk1, hits give low values 0.944 | locus YJL154C, strain vps35, hits give low values 1.01 | locus YJL164C, strain tpk1, hits give low values 0.933 | locus YJL166W, strain qcr8, hits give low values 0.969
